A selection: hits, their analogues and other compounds. The true share with any hit is near 0.87%.
WRN helicase inh-1 – qHTS for Inhibitors of WRN Helicase. WRN helicase unwinding, fluorescent forked duplex, kinetic. Potency, µM (series often up to 114 µM), without a hit: top-dose activity change, negative = inhibition, usual class: inhibitors. 360,000 compounds, 0.46% hits. AID 651768, 2012; further: on the % scale 0 is the no-effect control and ±100 the full control effect; nearly all actives have a fitted effect of over 55% in size
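Kinetic fluorescence helicase assay: unwinding of a quenched forked DNA duplex (100 nM final) with 2 mM ATP final raises red fluorescence (525/598 nm). Compounds sat 15 min at room temperature with 20 nM WRN beforehand.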
RECQ1 inh-1 – qHTS Assay for Inhibitors of RecQ-Like Dna Helicase 1 (RECQ1). ATP-dependent DNA helicase Q1 (Homo sapiens), P46063. RECQ1 DNA unwinding, red fluorescence kinetic read. Potency, µM (top dose mostly 57.3 µM), for inactives: at the highest dose activity, negative = inhibition, hits mostly inhibitors. 240,000 compounds, 0.54% hits;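 further: plate controls were vehicle for no effect and no enzyme for full effect; nearly all actives have a fitted effect of over 30% in size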
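50 nM RECQ1T1 preincubated 15 min with compound in Tris pH 8.0 buffer with MgCl2, DTT, Tween-20 and 2.5 ug/ml poly(dI-dC); started with 200 nM TAMRA/BHQ-2 forked duplex and 2 mM ATP. Unwinding read as fluorescence (525/598 nm), two reads 2 h apart.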
FEN1 inh-1 – qHTS Assay for the Inhibitors of Human Flap endonuclease 1 (FEN1). P39748. Recombinant FEN1 flap cleavage, fluorescence, 15 min. Potency, µM (series often up to 114 µM), without a hit: at the highest dose activity change, negative = inhibition, most hits filed as inhibitors. 390,000 compounds, 0.35% hits. AID 588795, 2011; further: on the % scale 0 is the no-effect control and ±100 the full control effect; nearly all actives have a fitted effect of over 65% in size
Target sequence (P39748 whole entry, looked up): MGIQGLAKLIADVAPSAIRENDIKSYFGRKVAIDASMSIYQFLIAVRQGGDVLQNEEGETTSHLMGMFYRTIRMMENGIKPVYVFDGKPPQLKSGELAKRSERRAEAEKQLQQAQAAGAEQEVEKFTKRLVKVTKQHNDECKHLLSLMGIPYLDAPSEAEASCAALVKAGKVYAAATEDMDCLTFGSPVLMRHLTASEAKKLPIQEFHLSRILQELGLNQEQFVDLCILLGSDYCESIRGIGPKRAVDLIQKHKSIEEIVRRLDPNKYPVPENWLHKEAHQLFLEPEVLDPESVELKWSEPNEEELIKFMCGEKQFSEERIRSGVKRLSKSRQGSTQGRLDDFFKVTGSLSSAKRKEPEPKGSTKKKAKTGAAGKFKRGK
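In this screen, 50 nM flap DNA substrate was added to 10 nM FEN1 pretreated with compound for 15 min at room temperature; cleavage was followed with reads at 0 and 15 min, and Hill fitting gave concentration–response parameters.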
APEX1 inh – qHTS Assay for Inhibitors of the Human Apurinic/apyrimidinic Endonuclease 1 (APE1). DNA repair nuclease/redox regulator APEX1 (Homo sapiens), P27695. recombinant APE1, TAMRA/BHQ-2 abasic DNA cleavage fluorescence. Potency, µM (highest dose often 65.8 µM), for inactives: at the highest dose activity change, negative = inhibition, usual class: inhibitors. 350,000 compounds, 0.35% hits. AID 2517, 2012;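 further: plate controls were vehicle for no effect and reference inhibitor for full effect; nearly all actives have a fitted effect of over 55% in size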
Target sequence (P27695 whole entry, looked up): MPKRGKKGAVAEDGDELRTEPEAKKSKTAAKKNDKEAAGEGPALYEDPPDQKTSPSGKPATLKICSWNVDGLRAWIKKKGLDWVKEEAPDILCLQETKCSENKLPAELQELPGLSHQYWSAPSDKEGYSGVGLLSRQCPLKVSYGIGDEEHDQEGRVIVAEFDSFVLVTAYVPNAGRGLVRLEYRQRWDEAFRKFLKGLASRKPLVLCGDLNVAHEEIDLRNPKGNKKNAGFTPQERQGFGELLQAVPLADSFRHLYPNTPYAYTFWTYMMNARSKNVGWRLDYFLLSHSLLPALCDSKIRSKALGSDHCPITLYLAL
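Activity was derived from the fluorescence gain between first and third kinetic reads (60 s intervals, ex 525/em 598 nm) after 50 nM THF-abasic TAMRA/BHQ-2 duplex was added to 0.75 nM APE1 preincubated 15 min with compound.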
BLM helicase inh-1 – qHTS Assay for Inhibitors of Bloom's syndrome helicase (BLM) | AID 2528, 2010 | Potency, µM (highest dose often 56.1 µM), for the others: at the top dose activity change, negative = inhibition, actives largely listed as inhibitors | recombinant BLM DNA unwinding, fluorescence dequenching | RecQ-like DNA helicase BLM (Homo sapiens), P54132 | 350,000 compounds, 0.2% hits;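 further: plate controls were vehicle for no effect and no enzyme for full effect; nearly all actives have a fitted effect of over 35% in size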
BLM inh – qHTS Confirmation Assay for Inhibitors of Bloom's syndrome helicase (BLM); shares compounds with BLM helicase inh-1; Potency, µM, without a hit: max response, negative = inhibition, most hits filed as inhibitors; BLM DNA unwinding, fluorescence quenching, biochemical; 220 compounds, 40% hits; AID 2585, 2010;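 further: strand separation dequenches TAMRA so unwinding raises red fluorescence; series mostly up to about 69 µM; on the % scale 0 is the no-effect control and ±100 the full control effect; nearly all actives have a fitted effect of over 45% in size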
RECQ1 conf – Confirmation qHTS Assay for Inhibitors of RecQ-Like Dna Helicase 1 (RECQ1) | shares compounds with RECQ1 inh-1 | RECQ1 helicase DNA unwinding, fluorescence | Potency, µM (series often up to 229 µM), inactives show at the top dose activity change, negative = inhibition, most hits filed as inhibitors | 610 compounds, 28% hits; further: on the % scale 0 is the no-effect control and ±100 the full control effect; nearly all actives have a fitted effect of over 45% in size
RECQ1 ADP FP – Counterscreen for RECQ1 Inhibitors: ADP Fluorescence Polarization Displacement Assay | Potency, µM (highest dose often 228 µM), for the others: at the top dose activity change, negative = inhibition, most hits filed as inhibitors | AID 2711, 2010 | 530 compounds, 27% hits | shares compounds with RECQ1 inh-1 | ADP fluorescence polarization displacement counterscreen; further: on the % scale 0 is the no-effect control and ±100 the full control effect; nearly all actives have a fitted effect of over 45% in size
RECQ1 inh-2 – Confirmation qHTS Assay for Inhibitors of RecQ-Like Dna Helicase 1 (RECQ1) - Round 2 Cherry Picks; shares compounds with RECQ1 inh-1; 1,100 compounds, 15% hits; Potency, µM (titrated, usually from 119 µM), inactives show at the top dose activity, negative = inhibition, usual class: inhibitors; recombinant RECQ1 DNA unwinding, red fluorescence; AID 504841, 2011; further: on the % scale 0 is the no-effect control and ±100 the full control effect; nearly all actives have a fitted effect of over 50% in size
FEN1 inh-2 – qHTS Assay for the Inhibitors of FEN1: Confirmatory Assay for Cherry-picked Compounds; shares compounds with FEN1 inh-1; FEN1 flap cleavage, TAMRA/BHQ2 fluorogenic DNA substrate; Potency, µM, actives largely listed as inhibitors; 880 compounds, 79% hits; AID 720498, 2013; further: nearly all actives have a fitted effect of over 60% in size
WRN helicase inh-2 – qHTS for Inhibitors of WRN Helicase: Confirmatory Assay for Cherry-picked Compounds. 610 compounds, 63% hits. WRN helicase DNA unwinding, fluorescence kinetic. AID 720497, 2013. Potency, µM (highest dose often 57.1 µM), without a hit: top-dose activity, negative = inhibition, actives largely listed as inhibitors. shares compounds with WRN helicase inh-1; further: nearly all actives have a fitted effect of over 65% in size
TO displacement – qHTS for Inhibitors of WRN Helicase: Thiazole Orange DNA Binding Counterscreen | 610 compounds, 10% hits | thiazole orange DNA binding displacement, fluorescence | shares compounds with WRN helicase inh-1 | Potency, µM (titrated, usually from 57.1 µM), for the others: top-dose activity change, negative = inhibition, most hits filed as inhibitors;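 further: drop in dye fluorescence marks compound binding to DNA; on the % scale 0 is the no-effect control and ±100 the full control effect; nearly all actives have a fitted effect of over 60% in size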
BLM helicase inh-2 – qHTS for Inhibitors of WRN Helicase: BLM Helicase Counterscreen for WRN Inhibitors | 610 compounds, 60% hits | Potency, µM (top dose mostly 57.1 µM), inactives show at the highest dose activity change, negative = inhibition, most hits filed as inhibitors | AID 720503, 2013 | shares compounds with WRN helicase inh-1 | Recombinant BLM helicase DNA unwinding, red fluorescence; further: nearly all actives have a fitted effect of over 60% in size
* marks the source's active call; other numbers are inactive results; i = inactive; ? = inconclusive; . = no result shown; [ ] = another dose, or the depositor's remark. The call rests on the fitted dose curve; in most records, active means well fitted curve in the direction sought with a large enough effect; inconclusive means small, poorly fitted or top-dose-only effect, or another doubt; inactive means no such curve, though single readings can be large; an effect the other way counts as inactive or inconclusive. Potency means the concentration at half of the fitted maximal effect.

SMILES | WRN helicase inh-1 | RECQ1 inh-1 | FEN1 inh-1 | APEX1 inh | BLM helicase inh-1 | BLM inh | RECQ1 conf | FEN1 inh-2 | WRN helicase inh-2 | TO displacement | BLM helicase inh-2 | others
CN1CCN(c2ccc(Nc3c4ccccc4nc4ccccc34)cc2)CC1 | . | 13µM* | . | 22µM* | 20µM* | 32µM* | 11µM* | 19* | 6.1µM* | 7.6µM* | 24µM* | RECQ1 ADP FP=35µM*
O=C(O)c1cccc(-n2cccc2/C=C2/NC(=O)N(c3ccc(Cl)cc3)C2=O)c1 | 3.2µM* | 32µM* | 20µM* | 2µM* | 3.5µM* | 14µM* | ? | 21* | 1.4µM* | ? | 0.17µM*
CC1(C)Cc2c(C#N)c(N3CCN(C(=O)c4ccccc4Cl)CC3)nc(-c3ccco3)c2CS1 | 35µM* | -21% | -4% | -11% | 14µM* | ? | . | . | -13% | 2% | ?
CCC(=O)OCC(=O)[C@@]1(OC(=O)CC)[C@H](C)C[C@H]2[C@@H]3CCC4=CC(=O)C=C[C@]4(C)[C@@]3(F)[C@@H](O)C[C@@]21C | . | . | . | -9% | . | . | . | . | . | . | .
Cc1ccc(O)c(NC(=O)c2noc3c2CCCC3)c1 | . | . | -7% | . | -4% | . | . | . | . | . | .
Cc1ncc(CO)c2c1Oc1nc(-c3ccc(F)cc3)nc(SCC(=O)N3CCCCC3)c1C2 | . | . | 2% | . | 4% | . | . | . | . | . | .
O=C(O)c1ccc(S(=O)(=O)/N=C2\C=C(Nc3ccccc3F)C(=O)c3ccccc32)cc1 | 40µM* | . | 45µM* | 17% | 8.9µM* | 16µM* | . | ? | ? | -26% | ?
COC(=O)c1c(NC(=O)COC(=O)[C@@H](NS(=O)(=O)c2cccc(Cl)c2)C(C)C)sc2c1CCC2 | -16% | i | 1% | -10% | -6% | . | . | . | . | . | .
N#C/C(=C\c1ccc(N2CCOCC2)c([N+](=O)[O-])c1)c1nc2ccccc2[nH]1 | -34% | 10% | ? | ? | -19% | . | . | . | . | . | .
CC(C)Cn1c(N)c(C(=O)NCC2CCCO2)c2nc3ccccc3nc21 (centres undefined) | -15% | 14% | ? | -7% | 8.9µM* | -10% | . | . | . | . | .
O=C(CSc1nc2ccccc2n1CCc1ccccc1)c1ccc(O)c(O)c1 | 7.9µM* | 7.1µM* | 56µM* | 0.89µM* | 11µM* | 19µM* | 45µM* | 67* | 6.8µM* | 17µM* | 1.5µM* | RECQ1 inh-2=?
COC(=O)c1ccccc1-c1ccc(/C=C2\C(=O)N(c3ccccc3)N=C2c2ccccc2)o1 | -2% | -5% | -3% | -1% | -2% | . | . | . | . | . | .
N#C/C(=C\c1ccc(N2CCOCC2)o1)c1nc2ccccc2[nH]1 | 50µM* | 32µM* | ? | ? | 22µM* | ? | . | . | . | . | . | RECQ1 inh-2=?
CC(C)CNC(=O)Nc1cc(C(=O)NCc2ccc(C(C)C)cc2)ccc1N1CCCC1 | . | . | -2% | . | -1% | . | . | . | . | . | .
Cc1cc(NS(=O)(=O)c2ccc(NC(=O)/C=C/c3ccc(Br)cc3)cc2)no1 | ? | . | -2% | 17% | 1% | . | . | . | -27% | -14% | ?
CCOC(=O)N1CCN(C(=O)c2cnn(-c3cccc(F)c3)c2-n2cccc2)CC1 | . | . | 21% | . | -2% | . | . | . | . | . | .
CCc1ccc(C(=O)OCC(=O)Nc2c(C)n(C)n(-c3ccccc3)c2=O)cc1 | 13% | . | . | . | . | . | . | . | . | . | .
CN(C)c1ccc(/C=C/c2ccc3c4ccccc4ccc3[n+]2-c2ccccc2)cc1 | 13µM* | 20µM* | 8.9µM* | -3% | ? | 68µM* | 22µM* | . | . | . | .
O=C(O)COc1ccc(/C=N/NC(=O)c2ccc(-c3csc(Nc4ccc(Cl)cc4)n3)cc2)cc1 | 13µM* | 11µM* | ? | 3.5µM* | 3.5µM* | 8.1µM* | 7.1µM* | 30* | 4.3µM* | 5.4µM* | 0.86µM* | RECQ1 ADP FP=?
CCS(=O)(=O)c1ncc(N(Cc2ccco2)Cc2sccc2C)c(C(=O)Nc2cc(C)ccc2C)n1 | . | . | 14% | . | -9% | . | . | . | . | . | .
CN(c1ccccc1)c1ccc(/C=C(\CCC(=O)O)c2nc3ccccc3s2)cc1[N+](=O)[O-] | 27µM* | ? | ? | ? | 22µM* | 36µM* | . | 67* | 22µM* | 27µM* | 8.6µM* | RECQ1 inh-2=13µM*
